According to PubChem BioAssay (NCI):
This is part of a sample that, as a whole, favours compounds with a hit. Of some 83,000 tested, about 20% had one in any assay.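 The endpoint reported here, percent growth, reads 100 for growth as untreated, 0 for no net growth and -100 for all cells dead.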 Calls of active or inactive are those of the source. Rule for the calls: active = growth percent below 10; inactive = the rest.

Assays:
Assay in all cases: NCI-60 one-dose screen, 48 h (100 = growth as untreated, 0 = no growth, -100 = all killed)
Conditions in all cases: 10 µM unless noted
[1] = tested on: DU-145 prostate
[2] = tested on: K-562 leukemia
[3] = tested on: MALME-3M melanoma
[4] = tested on: MDA-MB-231 breast
[5] = tested on: RXF 393 renal
[6] = tested on: SF-268 CNS
[7] = tested on: SF-295 CNS
[8] = tested on: SF-539 CNS
[9] = tested on: UACC-257 melanoma
[10] = tested on: M14 melanoma
[11] = tested on: HCT-15 colon
[12] = tested on: HT29 colon
[13] = tested on: SNB-75 CNS
[14] = tested on: SNB-19 CNS
[15] = tested on: U251 CNS
[16] = tested on: PC-3 prostate
[17] = tested on: SK-MEL-5 melanoma
[18] = tested on: UACC-62 melanoma
[19] = tested on: LOX IMVI melanoma
[20] = tested on: SK-MEL-28 melanoma

Measured: growth

CCOC(=O)c1cccnc1Nc1ccc(NC(=O)Nc2ccc(Cl)c(C(F)(F)F)c2)cc1
active: [7] 9.85% | [16] 7.22%
inactive: [1] 32.6% | [2] 13.4% | [3] 51.4% | [4] 95.8% | [5] 93.7% | [6] 73.5% | [8] 75.6% | [9] 58% | [10] 42.7% | [11] 14.4% | [12] 36.1% | [13] 106% | [14] 49.3% | [15] 30.1% | [17] 67.8% | [18] 45.4% | [19] 22.5% | [20] 43.7%

Cc1ccsc1[C@H]1c2[nH]c3ccccc3c2C[C@H]2C(=O)N(CCCCCCC(=O)NO)CC(=O)N12
inactive: [1] 90.6% | [2] 58.2% | [3] 25.6% | [4] 96.8% | [5] 85.9% | [6] 105% | [7] 95.1% | [8] 77.9% | [9] 76% | [10] 86.4% | [11] 99.1% | [12] 87.3% | [13] 51.8% | [14] 81.1% | [15] 83.8% | [16] 78.6% | [17] 83.4% | [18] 57.9% | [20] 73.7%
active: [19] -71.9%

N#Cc1nc(-c2ccccc2)oc1N1CCC(C2(C(F)(F)F)N=N2)CC1
inactive: [1] 103% | [2] 90% | [3] 102% | [4] 93.8% | [5] 99.4% | [6] 101% | [7] 101% | [8] 99.2% | [9] 102% | [10] 102% | [11] 102% | [12] 102% | [13] 98.7% | [14] 102% | [15] 97.5% | [16] 97% | [17] 99.2% | [18] 93.4% | [19] 97.1% | [20] 119%

c1ccc(-c2cn3c(-c4c[nH]c5ccccc45)csc3n2)cc1
inactive: [1] 94% | [2] 36.5% | [3] 69.6% | [4] 61.7% | [5] 83.2% | [6] 79.6% | [7] 77.6% | [8] 81.9% | [9] 54.2% | [10] 73% | [11] 85.6% | [12] 63% | [13] 80.9% | [14] 59.7% | [15] 61% | [16] 43.2% | [17] 81% | [18] 49.6% | [19] 83.7% | [20] 71.9%

COc1ccc(Cn2cc(C#N)c(N)c2C(C)=O)cc1
inactive: [1] 107% | [2] 103% | [3] 102% | [4] 94.8% | [5] 102% | [6] 96.5% | [7] 110% | [8] 99.5% | [9] 106% | [10] 110% | [11] 98.5% | [12] 112% | [13] 84.5% | [14] 85.8% | [15] 109% | [16] 105% | [17] 100% | [18] 87.1% | [19] 98.6% | [20] 109%

O=c1nc(Nc2ccc([N+](=O)[O-])cc2O)sc2ccccc12
active: [5] 7.31% | [7] -34.2% | [8] -36.5% | [13] -11.7%
inactive: [1] 25.1% | [2] 12.9% | [3] 30.7% | [4] 51.8% | [6] 59.4% | [9] 65% | [10] 17.5% | [11] 26.6% | [12] 81.7% | [14] 28.7% | [15] 36.8% | [16] 16.5% | [17] 21% | [18] 15.2% | [19] 41.2% | [20] 50.8%

CCC1=Cc2c(OC)cccc2OC12C=Cc1c(OC)cccc1O2 (stereo not given)
inactive: [1] 27.1% | [3] 50.9% | [4] 11% | [6] 58.6% | [9] 75.7% | [11] 13.4% | [13] 18.6% | [14] 24.8% | [15] 24.7% | [16] 36.1% | [17] 25.7% | [18] 26.2% | [19] 28.4% | [20] 52%
active: [2] 7.63% | [5] 1.82% | [7] 4.11% | [8] -5.65% | [10] 6.53% | [12] 4.59%

CCOC(=O)c1ccc(NC2=C(Cl)C(=O)c3nc(C)ccc3C2=O)cc1
active: [2] 7.29% | [11] -48.5% | [19] 0.747%
inactive: [1] 91% | [3] 11.7% | [4] 77.4% | [5] 45.6% | [6] 70.8% | [7] 65% | [8] 54.3% | [9] 44.2% | [10] 52.4% | [12] 71.5% | [13] 70.1% | [14] 68.1% | [15] 63.8% | [16] 48% | [17] 63.6% | [18] 55.5% | [20] 55.2%
